# The full ranking holds about 33,000 sequences; the median of “E-score (-0.5 to 0.5)” is about -8e-05, and the highest 2% start at about 0.23. This excerpt belongs to a sample that is enriched for the highest values.
# Biological target: T1, Nrg2 (UniProt P38082)
# T1 sequence: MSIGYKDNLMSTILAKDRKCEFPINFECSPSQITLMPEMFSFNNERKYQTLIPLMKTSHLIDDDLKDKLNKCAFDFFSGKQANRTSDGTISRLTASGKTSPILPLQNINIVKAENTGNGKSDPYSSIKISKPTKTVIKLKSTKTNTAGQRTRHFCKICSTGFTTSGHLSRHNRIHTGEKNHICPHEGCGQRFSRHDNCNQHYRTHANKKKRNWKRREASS
# Assay: PBM E-score (8-mer binding enrichment) (E-score (-0.5 to 0.5)); higher = stronger / more preferred TF binding
# Conditions: protein concentration: 100 nM; construct: GST-full length
# Procedure: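 Universal 'all 10-mer' protein binding microarrays (Agilent AMADID 015681) probed with GST-tagged S. cerevisiae TFs (full-length or DBD) made by in vitro transcription/translation (PURExpress), about 100-200 nM. Bound TF was detected with fluorescent anti-GST. Each ungapped 8-mer (which stands for itself and its reverse complement) is scored by the PBM enrichment score (E-score), a modified Wilcoxon-Mann-Whitney statistic from -0.5 to +0.5, computed with the Universal PBM Analysis Suite. Scale: above 0.35 generally sequence-specific binding.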
row,Sequence,PBM E-score
1,ATAAACCC,0.307
2,CAGACCTG,-0.119
3,AATCCTCC,-0.123
4,CCCGACAG,-0.165
5,ATCCGAAT,0.251
6,AAGGTCCG,-0.0532
7,AATAGGAC,0.0448
8,ACCGCGCT,0.0712
9,GAACTGCA,0.0913
10,TACCGCGA,0.0041
11,CAAAGCAA,0.265
12,CTAATTGC,0.0943
13,CCCCTGGC,0.11
14,AGCGCTTA,0.131
15,CACCTATA,-0.032
16,CAACGGTG,-0.187
17,AGCCTGTG,-0.118
18,CTGGCGCC,0.281
19,TATGGGGA,0.283
20,ATATTGCA,0.113
21,AGGGGTAC,0.142
22,AGGGTCTA,0.356

row,Sequence,PBM E-score
1,CAATTCGC,0.277
2,ATTGATAA,0.0942
3,GACTAGGA,-0.0424
4,CATGGGCA,0.0918
5,ATATCCGA,0.235
6,TCTCTAAA,-0.134
7,CCTTATCC,-0.23
8,ATATAAAA,0.0793
9,TAGACCAA,0.121
10,AGGCGCCG,-0.0298
11,GGTCTGAC,0.0413
12,ATATATGG,0.23
13,CAGGGTTC,0.387
14,TTCGCGAA,0.22
15,GGCGAAGA,-0.0414
16,AAATCGCC,0.00869
17,TAGTTTCA,0.258
18,GGCCCCAA,-0.0979
19,GGCGCAGA,-0.0307
20,CGACCCTA,0.109
21,AGCTACAC,0.0938
22,CATGCAAA,0.246

row,Sequence,PBM E-score
1,GCGGACAA,0.15
2,ACGCGATA,0.0412
3,AAAGATAG,-0.188
4,ATAGGGTA,0.17
5,GCCGCGCA,-0.0674
6,AGTACTAC,0.118
7,AATAAATT,0.215
8,GGAACAAC,0.133
9,TAATAACA,0.00017
10,ATATAAAG,0.0638
11,AGTGTATG,0.0501
12,CACGGCGA,0.0616
13,AGGTTTCC,-0.0376
14,CTGTAACC,0.108
15,ACCTCACT,-0.0963
16,CTCTCTTA,-0.0805
17,AGGGACAA,0.228
18,CGCATTGC,0.148
19,CCGAAACA,0.102
20,ATTATCGC,0.254
21,GCGACCAA,0.248
22,AATTGGGG,-0.0654

row,Sequence,PBM E-score
1,AGCCAGGA,-0.0522
2,AATATAAG,0.258
3,GGAGTGAC,0.102
4,GCCCCCTA,-0.212
5,CAAGACCG,-0.00525
6,AAGCCACC,-0.198
7,CAGCGCGC,0.21
8,CAAGCGCA,0.363
9,ATTGCGCA,0.143
10,AAATCCAC,0.082
11,AGGCCGCC,-0.0684
12,GGTTTCGA,0.191
13,AACATATT,0.0545
14,GACGCTAC,-0.0645
15,GTGCTGTA,-0.0149
16,ACCCGTGG,-0.111
17,ATGTCGAA,0.147
18,ATATTATC,0.0409
19,TGCCCACA,-0.0506
20,CGAATCAA,0.22
